{"source": "PubChem BioAssay AID686979", "about": "(National Center for Advancing Translational Sciences (NCATS), 2013)", "note": "Among all 420,000 compounds or so, about 50,000 (12%) were called active. About 26% were inconclusive and are not listed. The sample holds actives, similar compounds and a random draw of the others, so the mix is not that of the screen. Unmarked numbers belong to inactive results. Calls come from the whole dose curve; as a rule, active = well fitted inhibition curve with a large enough effect; inconclusive = small, poorly fitted or top-dose-only effect; inactive = flat fitted curve, though single readings scatter. % is set by controls: 0 for no effect and ±100 for the full control effect; potency is the fitted concentration of half-maximal effect."}
{"test": "qHTS for Inhibitors of human tyrosyl-DNA phosphodiesterase 1 (TDP1): qHTS in cells in presence of CPT; note: nearly all actives have a fitted effect of over 55% in size", "conditions": "chicken DT40 Tdp1-/-;hTDP1 cells + 20 nM CPT, ATP luminescence, 48 h; series mostly up to 46.2 µM; activity change, negative = growth inhibition: at the top concentration", "summary_of_the_method": "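Chicken DT40 Tdp1-/- cells complemented with human TDP1, 400 cells/well, exposed to compounds plus 20 nM camptothecin for at least 48 h at 37 C; viability read as ATP content by CellTiter-Glo luminescence.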", "units": {"activity change, negative = growth inhibition": "%"}}
{"smiles": "O=C(NCc1cccnc1)c1cccc(-c2cc3ccccc3oc2=O)c1", "activity change, negative = growth inhibition": 6.42}
{"smiles": "CCN(CC)C(=O)CSc1nc2ccccc2o1", "activity change, negative = growth inhibition": 1.95}
{"smiles": "COc1ccc(-c2noc(CNC(=O)C(C)Oc3ccccc3)n2)cc1", "note": "(stereo not given)", "activity change, negative = growth inhibition": -11.7}
{"smiles": "Cc1nn2c(=O)cc(COC(=O)c3ccccc3NC(=O)COc3ccccc3C)nc2s1", "activity change, negative = growth inhibition": -0.73}
{"smiles": "Cc1cccc(NC(=O)CSc2nc3c(c(=O)[nH]2)CCCC3)c1C", "activity change, negative = growth inhibition": -21.3}
{"smiles": "Cc1ccc(NC(=O)Cn2c(C)csc2=O)cc1", "activity change, negative = growth inhibition": 5.41}
{"smiles": "COc1ccc(C2=NO[C@@H]3C(=O)N(Cc4ccccc4)C(=O)[C@H]23)cc1OC", "activity change, negative = growth inhibition": 3.64}
{"smiles": "COc1ccc(S(=O)(=O)NCCCc2ccccc2)cc1", "activity change, negative = growth inhibition": -18.6}
{"smiles": "CCOc1ccc(N(CC(=O)NC2CCCCCC2)S(=O)(=O)c2c(C)[nH]c(=O)[nH]c2=O)cc1", "activity change, negative = growth inhibition": 10.3}
{"smiles": "CC(=O)N1CCCc2cc(S(=O)(=O)N3CCC(C(=O)NC4CCCCC4)CC3)ccc21", "activity change, negative = growth inhibition": 6.44}
{"smiles": "CCCCN(CCCC)CCCNC(=O)CN1C(=O)COc2ccc(S(=O)(=O)N3CCC(C)CC3)cc21", "Potency": "18.4 µM (active)"}
{"smiles": "O=S(=O)(/N=C(/Nc1ccccn1)c1ccccc1)c1ccc(Cl)cc1", "activity change, negative = growth inhibition": 3.49}
{"smiles": "COc1ccc(/C=C/C(=O)Nc2cccnc2)cc1OC", "activity change, negative = growth inhibition": 16.1}
{"smiles": "CCOC(=O)N1CCN(CC(=O)c2c(C)[nH]c3ccccc23)CC1", "Potency": "18.4 µM (active)"}
{"smiles": "Cc1nn(-c2ccccc2)c2c1C(c1cccc([N+](=O)[O-])c1)N(c1ccccc1)C(=O)N2", "note": "(stereo not given)", "activity change, negative = growth inhibition": -27}
{"smiles": "CCOc1ccc(OCC(=O)Nc2c3c(nn2C(C)(C)C)CS(=O)(=O)C3)cc1", "activity change, negative = growth inhibition": 1.51}
{"smiles": "COc1ccc(/C=N/NC(=O)c2ccc3c(c2)OCCO3)c(OC)c1", "activity change, negative = growth inhibition": 1.79}
{"smiles": "Nc1cc(N2CCCCCC2)c2nonc2c1[N+](=O)[O-]", "activity change, negative = growth inhibition": 3.78}
{"smiles": "O=C(NCCCN1CCOCC1)c1ccc([N+](=O)[O-])cc1[N+](=O)[O-]", "activity change, negative = growth inhibition": -28}
{"smiles": "CC1=C(C(=O)N2CCOCC2)CC(CC(=O)NCc2ccco2)C(=O)N1Cc1ccc(F)cc1", "note": "(stereo not given)", "activity change, negative = growth inhibition": -7.7}
{"smiles": "CN(C)S(=O)(=O)c1cccc(C(=O)OCC(=O)N2CCCC2=O)c1", "activity change, negative = growth inhibition": -12.8}
{"smiles": "CC(=O)c1nn(-c2ccc(C)cc2)cc1C(=O)c1cccc(Br)c1", "activity change, negative = growth inhibition": -1.68}
{"smiles": "COc1ccc(CCNC(=O)CCCCCNC(=O)N2CCn3c2nc2ccccc23)cc1OC", "activity change, negative = growth inhibition": -9.27}
{"smiles": "CC(C)CC(=O)N/C(N)=N/c1nc2ccccc2s1", "Potency": "23.1 µM (active)"}
{"smiles": "Cc1cccc(NC(=O)CSc2nc(-c3ccco3)cc(C(F)(F)F)n2)c1C", "Potency": "10.3 µM (active)"}
{"smiles": "C/C(=N\\NC(=O)Cc1ccc(Cl)cc1)c1ccccn1", "Potency": "1.46 µM (active)"}
{"smiles": "COc1cc(C(CCN2CCN(c3ccccc3)CC2)c2c(OC)cc(OC)c3ccc(=O)oc23)cc(OC)c1OC", "note": "(stereo not given)", "Potency": "23.1 µM (active)"}
{"smiles": "O=C(COC(=O)c1cccs1)NCc1cccs1", "activity change, negative = growth inhibition": 2.73}
{"smiles": "CC1Cc2ccccc2N1S(=O)(=O)c1c(N)n(C)c(=O)n(C)c1=O", "note": "(stereo not given)", "activity change, negative = growth inhibition": -1.47}
{"smiles": "CN1CCN(C(=O)N2c3ccccc3CCc3ccccc32)CC1", "activity change, negative = growth inhibition": 18.3}
{"smiles": "CC(NC(=O)CCc1cn(Cc2ccccc2Cl)c2ccccc12)c1ccccc1", "note": "(stereo not given)", "Potency": "20.6 µM (active)"}
{"smiles": "CC(CCc1ccccc1)NC(=O)c1ccc(Br)o1", "note": "(stereo not given)", "activity change, negative = growth inhibition": -21.9}
{"smiles": "COc1ccc(N2C(=O)c3ccccc3NC2c2ccc(OC)c(CN3CCOCC3)c2)cc1", "note": "(stereo not given)", "activity change, negative = growth inhibition": -23.3}
{"smiles": "COc1cccc(NC(=O)CN2CCN(c3nc(-c4cccc(OC)c4)cs3)CC2)c1", "activity change, negative = growth inhibition": -27.1}
{"smiles": "CCOC(=O)c1cnc(-n2nc(C)cc2C)nc1-n1nc(C)cc1C", "activity change, negative = growth inhibition": 22.5}
{"smiles": "CN(C)CCNC(=O)Nc1cccc(Cl)c1Cl", "activity change, negative = growth inhibition": -13.2}
{"smiles": "Cc1ccc(NS(=O)(=O)c2ccc(N/N=C/c3ccccc3OCC(=O)O)c([N+](=O)[O-])c2)c(C)c1", "activity change, negative = growth inhibition": 1.01}
{"smiles": "CC1CCCCC1NC(=O)Cn1cnc2c1c(=O)n(C)c(=O)n2C", "note": "(stereo not given)", "activity change, negative = growth inhibition": -10.2}
{"smiles": "CSc1ccc(CNC(=O)c2ccc(NC(=O)C3=CSCCO3)cc2)cc1", "activity change, negative = growth inhibition": -10.5}
{"smiles": "Cc1ccc(Cc2nnc(SCC(=O)Nc3ccc(C)cc3C)[nH]c2=O)cc1", "activity change, negative = growth inhibition": -12}
{"smiles": "O=C(C1CCCO1)N1CCN(S(=O)(=O)c2ccc(Br)cc2)CC1", "note": "(stereo not given)", "activity change, negative = growth inhibition": -5.03}
{"smiles": "CCOc1ccc(-c2cc3nc(C4CCN(C(=O)OC(C)(C)C)CC4)c(C(=O)Nc4ccc(C(=O)OC)cc4)cn3n2)cc1", "activity change, negative = growth inhibition": -25.1}
{"smiles": "COc1ccc(C(C)C)cc1-c1ccc2nncn2c1", "activity change, negative = growth inhibition": -1.77}
{"smiles": "NC(=O)COc1ccc(NC(=O)c2ccccc2-c2ccccc2)cc1", "activity change, negative = growth inhibition": -9.37}
{"smiles": "CC1CCN(c2oc(-c3ccccc3F)nc2C#N)CC1", "Potency": "16.4 µM (active)"}
{"smiles": "CCOCCCNC(=O)C1(O)c2cc(Br)ccc2NC(=O)N1c1ccc(C)c(C)c1", "note": "(stereo not given)", "activity change, negative = growth inhibition": 9.66}
{"smiles": "CCOc1ccc(NC(=O)c2c(NC(=O)Cc3ccccc3)sc3c2CCC(C)C3)cc1", "note": "(stereo not given)", "Potency": "16.4 µM (active)"}
{"smiles": "CC(C)Cc1nnc(NC(=O)CCNC(=O)c2ccccc2Cl)s1", "activity change, negative = growth inhibition": -10}
{"smiles": "O=C(Nc1ccon1)c1nc[nH]c1C(=O)NCc1ccccc1", "Potency": "inactive"}
{"smiles": "COc1ccc(Cl)cc1-n1c(=S)sc2c(=O)n(-c3ccc(F)cc3)c(SCC(=O)O)nc21", "activity change, negative = growth inhibition": 0.94}
